Results on 99 compounds are retold here after PubChem BioAssay AID1942 (Johns Hopkins Ion Channel Center, 2009).

The whole screen tested about 2,400 compounds, of which about 580 (24%) were called active. A selection follows. Unmarked numbers belong to inactive results.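 Rule for the calls: active = activity change at or above the mean plus 3 SD of buffer wells without dofetilide, per plate; inactive = the rest.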

Chain of Potassium voltage-gated channel subfamily KQT member 2 (Rattus norvegicus) (O88943 whole entry, looked up): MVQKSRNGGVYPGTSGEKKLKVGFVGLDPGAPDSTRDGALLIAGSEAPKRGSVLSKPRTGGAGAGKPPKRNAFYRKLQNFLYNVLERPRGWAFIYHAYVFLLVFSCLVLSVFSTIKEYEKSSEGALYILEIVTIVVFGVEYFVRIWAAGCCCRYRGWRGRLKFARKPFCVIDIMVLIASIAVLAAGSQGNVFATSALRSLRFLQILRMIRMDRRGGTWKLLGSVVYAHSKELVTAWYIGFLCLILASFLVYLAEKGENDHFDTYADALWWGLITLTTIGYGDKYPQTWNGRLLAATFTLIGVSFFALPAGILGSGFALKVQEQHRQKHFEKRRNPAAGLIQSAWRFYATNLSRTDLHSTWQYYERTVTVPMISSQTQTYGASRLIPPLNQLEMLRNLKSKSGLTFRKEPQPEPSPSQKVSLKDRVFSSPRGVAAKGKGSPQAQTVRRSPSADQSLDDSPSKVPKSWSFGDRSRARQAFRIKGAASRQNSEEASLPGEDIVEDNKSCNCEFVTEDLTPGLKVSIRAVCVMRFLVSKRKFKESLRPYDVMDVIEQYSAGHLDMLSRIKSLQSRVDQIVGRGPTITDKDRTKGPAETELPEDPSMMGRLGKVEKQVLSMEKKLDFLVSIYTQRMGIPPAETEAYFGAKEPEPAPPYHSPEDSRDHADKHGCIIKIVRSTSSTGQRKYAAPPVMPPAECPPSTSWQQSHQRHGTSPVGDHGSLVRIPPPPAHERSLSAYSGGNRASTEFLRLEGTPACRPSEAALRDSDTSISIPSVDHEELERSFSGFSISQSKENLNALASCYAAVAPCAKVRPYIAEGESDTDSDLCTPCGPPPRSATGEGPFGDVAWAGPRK

This experiment addresses Potassium voltage-gated channel subfamily KQT member 2 (Rattus norvegicus) (UniProt O88943). Kind of experiment: rat KCNQ2 channel activation by compounds alone, confirmation, counter-screen for hERG block protector project, cell-based, CHO, FluxOR thallium flux (AID 1942).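 Note: normalized value minus buffer-control mean plus three SD of buffer wells.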 The following applies: CHO-KCNQ2 cells, FluxOR thallium flux fluorescence; at 10 µM; active compounds read high.
In the case of `CC(OC(=O)c1cc2c(s1)CCCCC2)C(=O)NC(N)=O` (centres undefined), the activity change, less the hit threshold was -23.7%.

Regarding `C=CCN(c1ccc(C(=O)NC(C)C)cc1)S(C)(=O)=O`, the activity change, less the hit threshold is -16.8%.

With `COc1cccc2sc(Nc3nnc(-c4ccccc4Cl)o3)nc12`, the activity change, less the hit threshold is 9.4% (active).

For `COC(=O)/C=C1\S/C(=N/N=C/c2ccco2)NC1=O`, the activity change, less the hit threshold is -11%.

Turning to `CCN1CCCC(CO)(Cc2ccccc2)C1` (centres undefined), the activity change, less the hit threshold was -9.6%.

Take `Cc1ccc(Nc2cc(C)nn2-c2nc(C)cc(=O)[nH]2)cc1`: the activity change, less the hit threshold is 68.6% (active).

Take `CC(C)=CCCC1=CCC2C(=O)NNC(=O)C2C1` (centres undefined): the activity change, less the hit threshold was -15.8%.

For the compound `COc1cc(C2NC(=O)NC(O)(C(F)(F)F)C2C(C)=O)cc(OC)c1OC` (centres undefined), the activity change, less the hit threshold was -20.3%.

As for `CCc1ccc(OCC(=O)Nc2ncn[nH]2)cc1`, the activity change, less the hit threshold is -16.1%.

`CSc1nc2c(c(=O)[nH]1)C(c1ccccc1Cl)CC(=O)N2` (centres undefined): the activity change, less the hit threshold was -20.4%.

`Cc1ccc(C(=O)NC2CCC(C)CC2)o1` (centres undefined): the activity change, less the hit threshold was -20.7%.

For `Cc1ccc(NS(=O)(=O)c2ccc(NC(=O)c3ccccc3C(=O)O)cc2)cc1C`, the activity change, less the hit threshold was -17%.

As for `Cc1cc(SC#N)cc(C)c1NC(=O)CCl`, the activity change, less the hit threshold was 19.1% (active).

On to `CC(C)C(=O)Nc1ccc2c(c1)Cc1cc(NC(=O)C(C)C)ccc1-2`, for which the activity change, less the hit threshold was -17.9%.

Regarding `Cn1cc(/C=C2\SC(=O)NC2=S)c2ccccc21`, the activity change, less the hit threshold was -17.7%.

On to `Cc1ccc(S(=O)(=O)N2CCOCC2)cc1NC(=O)COC(=O)c1cccnc1Cl`, for which the activity change, less the hit threshold is -22.8%.

Consider `O=C(OCc1ccc([N+](=O)[O-])cc1)c1cc2ccccc2oc1=O`, for which the activity change, less the hit threshold was -21.1%.

Consider `CCN(CC)S(=O)(=O)c1cc(OC)ccc1N=Nc1ccc(O)c2ncccc12`, for which the activity change, less the hit threshold was 44.8% (active).

As to `CCNC(=O)NC1c2ccccc2CSc2ccccc21` (centres undefined), the activity change, less the hit threshold was -20.6%.

Turning to `Cc1cccc(OCC(=O)NCc2nc(-c3ccccc3)no2)c1`, the activity change, less the hit threshold is -17.2%.

`O=C(Nc1ccccc1C(=O)O)c1cccc(NC(=O)c2ccco2)c1`: the activity change, less the hit threshold was -3.3%.

As for `CCOc1cc(NC(=S)N2CCC(C(N)=O)CC2)c(C(=O)OC)cc1OCC`, the activity change, less the hit threshold was -11.5%.

`CCCCOC(=S)NC(=O)c1sc2ccccc2c1Cl`: the activity change, less the hit threshold was 71.2% (active).

For `CC(C)Oc1ccc(CNC(=O)C2CCN(C(=O)N3CCOc4ccccc43)CC2)cc1`, the activity change, less the hit threshold is -20.2%.

As to `Clc1cccc(OCCCN2CCCC2)c1Cl`, the activity change, less the hit threshold is -9.5%.

On to `Cc1ccc(C)c(NC(=S)c2nc3ccccc3s2)c1`, for which the activity change, less the hit threshold was -7.6%.

Take `C/C(=N\NC(N)=S)c1cccnc1`: the activity change, less the hit threshold was -17.7%.

With `COc1ccc(Br)cc1CNc1ccccc1`, the activity change, less the hit threshold was -21.6%.

For `COc1ccc(C(=O)NC2CC3CCCC(C2)N3Cc2ccccc2)cc1` (centres undefined), the activity change, less the hit threshold is -27.5%.

As to `CCOC(=O)C1=C(N)Oc2cc(O)ccc2C1c1cccnc1` (centres undefined), the activity change, less the hit threshold is -24.7%.

On to `CCOC(=O)c1cnc(-n2nc(C)cc2C)nc1NNc1nc(-c2ccccc2)cc(-c2ccccc2)n1`, for which the activity change, less the hit threshold was -15%.

Take `CCCCCCc1cc2cc(-c3nnc(-c4ccccc4)o3)c(=O)oc2cc1O`: the activity change, less the hit threshold is -23.8%.

Turning to `CC(=O)NCCC(=O)N(C)CC1CCN(CCc2cccc(C(F)(F)F)c2)CC1`, the activity change, less the hit threshold was -13.4%.

Regarding `Fc1ccccc1-c1n[nH]c(=S)n1C1CC1`, the activity change, less the hit threshold is -17.8%.

With `Cc1cccc(C(=O)NC(=S)N(C)C2CCCCC2)c1`, the activity change, less the hit threshold was 18.5% (active).

For `CCCOC(=O)CN1C(=O)c2ccc(C(=O)OCCC)cc2C1=O`, the activity change, less the hit threshold was -12.2%.

As to `CCOC(=O)C1=C(O)c2ccccc2C(=O)/C1=C\c1ccc(CC)cc1`, the activity change, less the hit threshold was -1.8%.

As to `S=c1nc(-c2ccc(Br)cc2)[nH]c2ccccc12`, the activity change, less the hit threshold is 100% (active).

Consider `CC1CCCCC1NC(=S)NC(=O)c1cccs1` (centres undefined), for which the activity change, less the hit threshold is 27.8% (active).

Turning to `CC(=O)c1c(C)[nH]c(-c2ccccc2)nc1=S`, the activity change, less the hit threshold was -7.7%.

Regarding `CCC(NS(=O)(=O)c1cn(C)nc1C)c1ccccc1` (centres undefined), the activity change, less the hit threshold was -7.9%.

Take `O=C(COC(=O)C1C2CC3OC(=O)C1C3C2)Nc1ccc(Cl)cc1` (centres undefined): the activity change, less the hit threshold was -17.9%.

As to `COc1ccc(/C=C/C(=O)Nc2ccccc2C(=O)O)cc1`, the activity change, less the hit threshold was -2.2%.

For the compound `O=C(CSc1nnc(NC(=O)c2ccc(S(=O)(=O)N3CCOCC3)cc2)s1)Nc1ccccc1C(F)(F)F`, the activity change, less the hit threshold was -15.6%.

`O=C(NC(=S)Nc1cccnc1)c1cc2ccccc2o1`: the activity change, less the hit threshold was 10.1% (active).

In the case of `COc1cccc(C=NCCCN=Cc2cccc(OC)c2O)c1O`, the activity change, less the hit threshold was 6% (active).

On to `Cc1cc(S(=O)(=O)NCC(C)C)ccc1OCC(=O)NCc1ccccn1`, for which the activity change, less the hit threshold is -21.1%.

Turning to `CCOC(=O)C1CCCN(C(=S)NC(=O)/C=C/c2ccc(F)cc2)C1` (centres undefined), the activity change, less the hit threshold is -20.7%.

For `CCCN(CC1CC1)C(=S)Nc1ccccc1F`, the activity change, less the hit threshold was -17.8%.

As to `Cc1ccc(C)c(N2CCN(S(=O)(=O)c3ccc(-c4ccc(=O)[nH]n4)o3)CC2)c1`, the activity change, less the hit threshold was -14.6%.

For `CCC(C)NC(=O)CSc1ncnc2sccc12` (centres undefined), the activity change, less the hit threshold is -14.8%.

Consider `O=[N+]([O-])c1ccccc1OCCNCc1ccccc1`, for which the activity change, less the hit threshold is -14.6%.

As for `Cc1cccc(/C=N/n2c(COc3ccccc3)n[nH]c2=S)c1`, the activity change, less the hit threshold is -13.8%.

As for `CCC(C)c1ccccc1NC(=O)C(C)NCCN(C)C` (centres undefined), the activity change, less the hit threshold is -17.2%.

Consider `CCOC(=O)N1CCN(c2c(-c3ccc(C)c(C)c3)c(=O)c2=O)CC1`, for which the activity change, less the hit threshold is -10.9%.

For the compound `Cc1nc(-c2ccccc2)cn(O)c1=O`, the activity change, less the hit threshold is -1%.

For the compound `COC(=O)CSc1nnc(COc2ccc3ccccc3c2)o1`, the activity change, less the hit threshold is -16%.

Turning to `C=CCNc1sc(C(=O)C(C)(C)C)c(N)c1C#N`, the activity change, less the hit threshold is -15.5%.

On to `CCSC(=S)c1c(C)[nH]n(-c2ccccc2)c1=O`, for which the activity change, less the hit threshold was -4.2%.

As for `S=C(N/N=C/c1ccccc1Cl)Nc1cccc(Cl)c1Cl`, the activity change, less the hit threshold was 8.6% (active).

As to `Cc1cc(SCC(=O)c2cccc([N+](=O)[O-])c2)nc(=O)[nH]1`, the activity change, less the hit threshold was -15.5%.

Consider `CCOc1ccc2nc(/N=C/c3c(C)[nH]n(-c4ccc(C)cc4)c3=O)sc2c1`, for which the activity change, less the hit threshold is 102% (active).

Take `Cc1ccc(Cl)cc1NC(=S)N/N=C/c1cccc2ccccc12`: the activity change, less the hit threshold was -24.4%.

Turning to `O=C1N(CN2CCN(Cc3ccccc3)CC2)c2ccccc2C12OCCCO2`, the activity change, less the hit threshold is -12.5%.

Consider `COC(=O)C1CN(C(=O)COc2ccc(C)c(C)c2)c2ccccc2O1` (centres undefined), for which the activity change, less the hit threshold is -18.1%.

As to `COc1ccc(C(=O)NC(=S)N(Cc2ccccc2)Cc2ccccc2)cc1`, the activity change, less the hit threshold was 28.4% (active).

Turning to `COc1ccc(NC(=O)C(=O)NNC(=O)C(C)Oc2ccc(Cl)cc2Cl)cc1` (centres undefined), the activity change, less the hit threshold is 32.6% (active).

Turning to `CC(/C=C1\SC(=S)N(NS(=O)(=O)c2ccc(C)cc2)C1=O)=C\c1ccccc1`, the activity change, less the hit threshold is 8.8% (active).

Regarding `Cc1ccc(CN2CCN(CC(=O)NC(C)c3ccc4c(c3)OCCO4)C2=O)cc1` (centres undefined), the activity change, less the hit threshold was 16.9% (active).

Regarding `Cc1ccc(-c2csc(=S)[nH]2)cc1`, the activity change, less the hit threshold is 83.7% (active).

Regarding `CCCOc1ccc(C(=O)NNC(=S)NC(=O)c2ccccc2)cc1`, the activity change, less the hit threshold is -24.3%.

For `O=C1CN(S(=O)(=O)c2ccccc2)CC(=O)N1CCc1ccccc1`, the activity change, less the hit threshold was -18.7%.

Regarding `O=C(NC(=S)Nc1ccccc1Cl)c1ccco1`, the activity change, less the hit threshold is 10.4% (active).

Take `O=C(O)Cc1sc(-c2ccc(Cl)cc2)nc1-c1ccccc1`: the activity change, less the hit threshold was -19.7%.

Regarding `O=C(O)Cc1cc(I)c(Oc2ccc(O)c(I)c2)c(I)c1`, the activity change, less the hit threshold is 93.7% (active).

With `COc1cccc(CCNS(=O)(=O)CCNC(=O)c2cccc(OC)c2)c1`, the activity change, less the hit threshold was -13.6%.

With `Fc1ccc(NC(=S)Nc2nccs2)cc1`, the activity change, less the hit threshold is 1.8% (active).

In the case of `CCOC(=O)c1c(-c2ccccc2)csc1NC(=S)NC`, the activity change, less the hit threshold is 19% (active).

Consider `S=c1[nH]c2ccccc2n2cccc12`, for which the activity change, less the hit threshold is -14.5%.

Consider `Cc1cc(Cl)c(S(=O)(=O)N2CCSCC2)cc1OCC(=O)NC1CCCCC1`, for which the activity change, less the hit threshold was 57.4% (active).

With `Cc1nnc(C)n1/N=C/c1cc(Br)cc(Br)c1O`, the activity change, less the hit threshold is 17.8% (active).

Regarding `CCN(CC(=O)NCc1ccc(Cl)cc1)C(=O)CCOc1ccc(C)cc1`, the activity change, less the hit threshold was -24.3%.

With `O=C(NC(=S)Nc1ccc(N2CCCCC2)cc1)c1cccs1`, the activity change, less the hit threshold was -9.5%.

For the compound `O=C(Nc1ccc(Cl)cc1Cl)c1n[nH]c(Cn2cncn2)n1`, the activity change, less the hit threshold was -6%.

Turning to `Oc1c(Cl)cc(Cl)cc1/C=N/c1nccs1`, the activity change, less the hit threshold is 32.3% (active).

Regarding `CC(=O)c1ccc(N2CCN(C(=O)Cc3ccccc3)CC2)c(F)c1`, the activity change, less the hit threshold was -28%.

Take `O=c1ccn(CCCBr)c(=O)[nH]1`: the activity change, less the hit threshold was -13.2%.

`CN1C(=O)/C(=N/OC(=O)c2ccccc2)c2ccccc21`: the activity change, less the hit threshold is -19.8%.

As for `CCCCSc1nnc(CCC)n1N`, the activity change, less the hit threshold is -8.4%.

Consider `O=C(/C=C/Nc1ccc(F)c(F)c1)c1cccs1`, for which the activity change, less the hit threshold was -17.4%.

On to `c1ccc(Oc2cccc(OCCn3cncn3)c2)cc1`, for which the activity change, less the hit threshold was -14.9%.

Consider `O=C(c1ccc(Cl)c(S(=O)(=O)N2CCCC2)c1)N1CCN(c2ccccc2F)CC1`, for which the activity change, less the hit threshold is -7.1%.

In the case of `CCc1ccc2[nH]c(=O)c(-c3ccccc3)c(O)c2c1`, the activity change, less the hit threshold is -20.4%.

Consider `CC1=Nc2ccc(C)cc2/C1=C/c1c(N)n2c(S(=O)(=O)C(C)C)nsc2nc1=O`, for which the activity change, less the hit threshold was -27%.

On to `CC(=O)c1c(N2CCN(Cc3ccccc3)CC2)[nH]c(-c2ccccc2)nc1=S`, for which the activity change, less the hit threshold is 22.7% (active).

In the case of `O=C(O)CNC(=O)c1ccc(NC(=O)/C(=C/c2ccccc2)NC(=O)c2ccco2)cc1`, the activity change, less the hit threshold is -25.9%.

Consider `Cc1ccc(NC(=O)c2noc3c2CCC3)cc1C`, for which the activity change, less the hit threshold is -19.4%.

Consider `CC1CCN(c2ccccc2NC(=S)NC(=O)c2ccco2)CC1`, for which the activity change, less the hit threshold was -14.3%.

Turning to `CC(C)(C)c1cc(C(=O)NNC(=O)c2ccc(Cl)cc2)no1`, the activity change, less the hit threshold is 24% (active).
